Shown are actives, neighbours in structure and some others; about 3.2% of the full set was active somewhere.
esBAF inh – SWI/SNF esBAF complex inhibition; mouse ES cells, Bmi1-luciferase knock-in reporter, 24 h; 100% = twice the neutral-well signal; reporter increase, % at 12.5 µM; 350,000 compounds, 2% hits; AID 602393; in the data active = activation above about 40%; inconclusive = no clear call, values can overlap the other calls;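 also: 0% = median of the plate's neutral control wells and 100% = double that signal; a rise in the Bmi1 reporter signal indicates esBAF inhibition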
Rtt109 Vps75 – C. albicans Rtt109 histone acetyltransferase inhibition; Q5AAJ8; purified Rtt109/Vps75, ThioGlo CoA-SH fluorescence, 4 h; inhibition, % at 34.9 µM; 330,000 compounds, 0.16% hits; AID 540336;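 active = inhibition of at least 50% in every replicate; inconclusive = best replicate reaches 50% inhibition but some replicates fall short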
dFosB activator – activators of mouse delta FosB homodimer; AID 493131; 340,000 compounds, 0.99% hits; P13346; activation, % at 25 µM; purified delta FosB, TAMRA-CDK5 oligo fluorescence polarization; percent of positive-control signal above neutral wells;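 active = mean activation above about 17%, with every replicate also reaching it, limit read from the data, passing the limit was not always enough; inconclusive = only one of the two conditions met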
Target sequence (P13346 whole entry, looked up): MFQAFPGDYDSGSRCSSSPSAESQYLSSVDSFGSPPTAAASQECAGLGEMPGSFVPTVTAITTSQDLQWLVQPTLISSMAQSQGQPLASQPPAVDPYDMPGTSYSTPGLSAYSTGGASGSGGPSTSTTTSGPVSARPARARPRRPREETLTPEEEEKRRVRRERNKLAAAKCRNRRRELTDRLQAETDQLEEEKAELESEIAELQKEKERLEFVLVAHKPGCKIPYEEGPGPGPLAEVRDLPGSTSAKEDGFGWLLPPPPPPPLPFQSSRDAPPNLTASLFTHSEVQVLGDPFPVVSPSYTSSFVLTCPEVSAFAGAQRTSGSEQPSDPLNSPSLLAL
CDK5 inh – blocks human CDK5/p35 kinase activity; Recombinant CDK5/p35, ADP-Glo luminescence, 60 min; Q00535+Q15078; 330,000 compounds, 0.01% hits; inhibition, % at 10 µM;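 active = highest replicate inhibition of at least 50% and at least 75% of replicates reaching 50%; inconclusive = only one of the two criteria met; inactive = both criteria failed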;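 also: plate controls were DMSO neutral control for no effect and GW8510 at 10 µM for full effect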
SMARCA2 activ – activators of SMARCA2 function. MG213 cells, MMTV-luciferase reporter, dexamethasone, overnight. activation, % at 9.1 µM. 370,000 compounds, 1% hits; in the data active = activation above about 7.8%;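 also: 0% = vehicle wells and 100% = reference activator wells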
Dyrk1A ADPGlo – Dyrk1A (rat) kinase inhibition; Q63470; ADP-Glo luminescence, NFATc1 peptide; inhibition, % at 12.5 µM; 310,000 compounds, 0.43% hits; AID 504441; in the data active = inhibition above about 50%;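 also: plate controls were vehicle with enzyme for no effect and no enzyme for full effect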
Starred values were filed as active, the others as inactive; u = inconclusive; x = no result shown.

SMILES | esBAF inh | Rtt109 Vps75 | dFosB activator | CDK5 inh | SMARCA2 activ | Dyrk1A ADPGlo
Nc1ccc2c(c1)Cc1cc(N)c(Br)cc1-2 | x | -4 | -7 | 0 | 4 | 3
Cc1cc(C(F)(F)F)n2nc(-c3cccs3)cc2n1 | 64* | -1 | 0 | -1 | 2 | x
COc1cc(OC)cc(-c2nc3cc(C)ccc3o2)c1 | 45* | -10 | -21 | 0 | 8 | 5
COc1ccc(NC(=O)Nc2ccc(OC)cc2)cc1 | 60* | -1 | -2 | 0 | 6 | 5
Cc1ccc(S(=O)(=O)Nc2ccc3c(c2)CC(=O)N([C@H](C)CO)C[C@@H](C)[C@H](CN(C)C(=O)Nc2cccc4ccccc24)O3)cc1 | -1 | x | x | x | x | x
C/C(=N/Nc1ccc([N+](=O)[O-])cc1)c1c[nH]c2ccccc12 | 58* | -3 | -9 | -1 | 0 | 1
O=C(Nc1ccc2c(c1)CN(C(=O)Nc1ccc(F)cc1)CC2)c1ccccn1 | 47* | x | x | x | -4 | x
CC(C)C(=O)Nc1cccc(NC(=S)NC(=O)c2ccc3c(c2)OCO3)c1 | 62* | -3 | 2 | 1 | 1 | -6
CCN(CC)c1ccc(/C=N/N(c2ccccc2)c2ccccc2)c(O)c1 | -16 | -7 | -3 | -1 | -3 | 4
C[C@@H]1CN([C@@H](C)CO)C(=O)c2cccc(NS(=O)(=O)c3ccccc3)c2O[C@@H]1CN(C)Cc1ccc(C(F)(F)F)cc1 | 2 | x | x | x | x | x
COc1ccc(C(=O)NCCC2=CCCCC2)cc1 | x | 0 | -2 | 1 | 0 | -1
C[C@@H]1CCCCO[C@H](CN(C)C(=O)CCCN(C)C)[C@H](C)CN([C@@H](C)CO)C(=O)c2cc(NC(=O)Nc3ccc(C(F)(F)F)cc3)ccc2O1 | -7 | x | x | x | x | x
COc1ccc(Nc2nc(-c3cccnc3)cs2)c(OC)c1 | 57* | 2 | -12 | 0 | 2 | -6
N#C[C@H]1[C@@H](c2ccccc2)[C@@H](CO)N1S(=O)(=O)c1ccc(-c2ccccc2)cc1 | 1 | x | x | x | x | x
O=C(N[C@H]1CC[C@@H](CC(=O)N2CCCCC2)O[C@@H]1CO)c1cccc(F)c1 | -6 | x | x | x | x | x
Cc1nc(C(C)NC(=O)CCc2nnc(CCCc3ccccc3)o2)c(C)s1 (centres undefined) | 70* | 10 | 4 | 1 | 5 | 4
CN(C)C(=O)[C@@H]1[C@@H](CO)[C@@H]2Cn3c(ccc(/C=C/c4ccccc4)c3=O)[C@@H]2N1C(=O)c1cnccn1 | -5 | x | x | x | x | x
CN(CCN1CCOCC1)C(=O)c1cc(COc2ccc(F)cc2Cl)on1 | 11 | x | x | x | -2 | x
Cc1cccc(-c2nnc(-c3ccccc3)o2)c1 | -41 | -5 | -14 | 1 | 5 | -8
CCOC(=O)c1c(C)n(-c2ccc(C)cc2)c2ccc(OCC(O)CNCCCO)cc12 (centres undefined) | x | 67* | 9 | 0 | -2 | 1
Cc1cccc(-n2ncc3c(NCCCO)ncnc32)c1 | 21 | -7 | -8 | 0 | 7.9* | 10
CCC(=O)Nc1ccc2c(c1)Cc1cc(NC(=O)CC)ccc1-2 | 16 | 1 | -1 | 0 | -1 | x
CC(C)CC#Cc1cnc2c(c1)C(=O)N([C@@H](C)CO)C[C@@H](C)[C@H](CN(C)Cc1cncnc1)O2 | 2 | x | x | x | x | x
COC(=O)CC1(C(=O)OC)Oc2ccccc2C(=O)N1c1ccc(F)cc1F (centres undefined) | x | 57* | -1 | 0 | -2 | x
COc1cc(/C=N/NS(=O)(=O)c2ccc3ccccc3c2)ccc1OCCN1CCOCC1 | 3 | 48 | -5 | -2 | 10* | -16
SMILES | esBAF inh | Rtt109 Vps75 | dFosB activator | CDK5 inh | SMARCA2 activ | Dyrk1A ADPGlo
CCc1ccc(NC(=O)Nc2ccon2)cc1 | 44* | 2 | 3 | 2 | 2 | 3
CCOC(=O)CC(=O)CSc1nc2c(cc1C#N)CCCCC2 | 52* | -7 | -12 | -1 | 6 | -4
COc1ccc(-n2c(SCC(=O)Nc3cc(C)on3)nc3c([nH]c4ccccc43)c2=O)cc1OC | x | -14 | 25* | 0 | 0 | 2
O=C(Cn1c2ccc(F)cc2c2nc3n(c(=O)c21)CCS3)NC1CCCC1 | 10 | -8 | -3 | 0 | 0 | 3
C[C@@H]1CN([C@@H](C)CO)C(=O)c2cc(NC(=O)Nc3cccc4ccccc34)ccc2O[C@@H](C)CCCCO[C@@H]1CN(C)Cc1ccc2c(c1)OCO2 | 3 | x | x | x | x | x
CN1/C(=C/c2cc[n+](C)c3ccccc23)C=Cc2ccccc21 | x | 17 | 51* | 9 | x | 9
COc1ccc2oc(=O)cc(C)c2c1 | x | 3 | -1 | 2 | 0 | 36
O=C(CSc1nc2ccccc2s1)N1CCCCC1 | 82* | 4 | -5 | 1 | 7 | 6
c1ccc(-c2cnc(C3CCCCC3)o2)cc1 | 53* | -4 | 5 | -1 | -1 | 2
CCCCCc1ccc(OCCC[n+]2ccccc2)c(CCCCC)c1 | x | u | -4 | 0 | -7 | 1
C[C@H]1CN([C@@H](C)CO)C(=O)c2cc(NC(=O)CCC(F)(F)F)ccc2O[C@H]1CN(C)S(=O)(=O)c1ccc(Cl)cc1 | 1 | x | x | x | x | x
CCCNC(=O)C[C@H]1C[C@H]2c3cc(NS(=O)(=O)c4cccc(OC)c4)ccc3O[C@H]2[C@H](CO)O1 | 7 | x | x | x | x | x
CC(=O)c1c(C)[nH]c(C(=O)OCC(=O)NCc2ccccc2)c1C | 10 | x | x | x | -7 | x
C[C@H]1CN([C@@H](C)CO)C(=O)c2ccccc2-c2ccccc2CO[C@@H]1CN(C)C(=O)Nc1ccccc1 | 0 | x | x | x | x | x
C[C@@H]1CN([C@H](C)CO)C(=O)c2cc(NC(=O)CCCN(C)C)ccc2O[C@@H](C)CCCCO[C@H]1CN(C)C(=O)Nc1cccc2ccccc12 | -1 | x | x | x | x | x
CC(/C=C1\SC(=S)N(C(C(=O)O)c2ccccc2)C1=O)=C\c1ccccc1 (centres undefined) | x | 66* | -2 | 1 | 2 | -2
CCC(C)c1ccc(O)c(NC(=O)c2cccnc2)c1 (centres undefined) | 5 | -5 | -6 | 0 | -3 | -7
Fc1ccc2cnc(C3=CCCCC3)cc2c1 | u | -10 | -9 | 0 | 3 | -11
Cc1cccc(/C(N)=N/OC(=O)Cc2cccs2)c1 | 48* | -13 | 3 | 0 | 4 | 9
CC(C)CC#Cc1ccc2c(c1)O[C@@H](CN(C)C(=O)C1CCC1)[C@@H](C)CN([C@@H](C)CO)S2(=O)=O | 3 | x | x | x | x | x
CCOC(=O)/C(C#N)=C/Nc1ccccc1OC | 47* | 21 | -7 | -1 | 4 | -1
Nc1c(C(=O)c2ccccc2)oc2ccc(Br)cc12 | 72* | 3 | -1 | 1 | 3 | 15
